In ChEMBL document CHEMBL3988442, “University of Dundee, Small-Polar-MMV Screening Library” (2021):

biological target: AMP-activated protein kinase, AMPK (Homo sapiens) (UniProt P54646+O43741+P54619+Q9UGJ0+Q9Y478+Q13131+Q9UGI9); test: AMP-dependent Kinase enzyme assay. An in vitro enzyme assay that detects ADP turnover that is directly proportional to AMPK activity. This uses naive AMPK that is activated during the assay with MK-8722; format: functional; design: scale not given: direction of the effect not stated beside the values; conditions: 30 µM

| Compound | Percent Effect |
| --- | --- |
| CCOC(=O)C1(O)CCN(C(=O)Nc2cccc(F)c2)CC1 | -1.01% |
| O=c1cc(N2CCCC2)cnn1Cc1noc(C2CCCO2)n1 (stereo not given) | -1.31% |
| CNC(=O)c1ccnc(CC2COc3c(cccc3OC)C2)c1 (stereo not given) | 7.88% |
| CC(C)n1ccnc1C1CCN(c2nccc(C(F)(F)F)n2)CC1 | 15.9% |
| CN(CCn1cncc1-c1cnc(N2CCOCC2)nc1)C1CCCC1 | 12.2% |
| CCN1CCN(c2ncnc3c2CCN(C(=O)C2CC2)C3)CC1 | -7.12% |
| CN(C)Cc1cccc(-c2cccnc2C(=O)NCc2cn(C)cn2)c1 | 23.4% |
| CC1(C)CN(Cc2ccncc2)CCS1(=O)=O | -9.12% |
| Cc1cc(NCCNc2cccnc2)nc(-c2ccccc2O)n1 | 19.9% |
| CN(C)C(=O)Cn1cnc2c(Br)cccc2c1=O | -4.74% |
| NC(=O)CN(Cc1ncc(-c2ccccc2)o1)C1CCCC1 | -1.01% |
| CC(=O)N[C@@H]1CN(C(=O)c2cccc(C)c2)C[C@H]1O | 8.23% |
| O=S(=O)(NCC1(c2cccs2)CCOCC1)c1cccnc1 | -2.3% |
| Cc1ccc(N2CCCC(N(C)c3nn4cc(C)nc4s3)C2)nn1 (stereo not given) | 33% |
| COCC(NC(=O)c1cc(NC(C)=O)ccc1Cl)c1ccnn1C (stereo not given) | -8.6% |
| Cc1c(C(=O)N2CCC3(CCCNC3=O)C2)sc2nc[nH]c(=O)c12 (stereo not given) | 13.6% |
| CSc1nccc(N2CCC3(CCCN(Cc4cccc(C)c4)C3)C2)n1 (stereo not given) | 5.62% |
| CCS(=O)(=O)NCC(=O)N(C1CC1)C1Cc2ccccc2C1 | -4.92% |
| CNC(=O)C1Cc2ccccc2CN1C(=O)CC(C)C (stereo not given) | -7.28% |
| Cc1nn(-c2ccccc2)c2nc(C(C)(C)CN3CCN(C)CC3)[nH]c12 | 9.98% |

| Compound | Percent Effect |
| --- | --- |
| Cc1nc(CN2CCN(CC(O)CN3CCOCC3)CC2)oc1C (stereo not given) | -2.09% |
| CC(C)(C)C(=O)N1CCC(c2cnc(-c3cn[nH]c3)cn2)CC1 | 1.14% |
| CN(C)Cc1cn(-c2ccccc2C(=O)NCCC2CCCN2C)cn1 (stereo not given) | -16.8% |
| Cc1nc2cc(-c3nccn3C)nn2c(N2CCCC2)c1C | 16.5% |
| c1ccc(C2CN(C3CC3)CC3(CCN(Cc4cscn4)CC3)C2)cc1 (stereo not given) | 4.81% |
| CS(=O)(=O)N1CCCCC1c1ccc(Nc2cnccn2)nc1 (stereo not given) | 4.25% |
| Cc1c(CN2Cc3nccn3CC2c2ccccc2)cnn1C (stereo not given) | 7.11% |
| CN(C)C(C(=O)N1CCC(c2ncc[nH]2)CC1)c1ccc2c(c1)OCO2 (stereo not given) | 1.17% |
| CCN(C)C(=O)c1cccc(S(=O)(=O)NCCc2csc(N)n2)c1 | -0.697% |
| CCN(Cc1cn(CC2CCNCC2)nn1)CC1CCCO1 (stereo not given) | 4.72% |
| Cc1cc(C)nc(NC2CC(=O)N(C)C2)n1 (stereo not given) | -3.57% |
| Cc1ccc(O)c(C(=O)N2CCC3(CCCNC3)C2)c1 (stereo not given) | 11.1% |
| CC(C)Cc1cc(CNC(=O)c2cccc3c2NCCC3)no1 | 1.24% |
| COc1c(F)cc(NC(=O)N2CCC(CSC)C2)cc1F (stereo not given) | 2.71% |
| CCc1nnc(NC(=O)NCCN(C)C(=O)OC(C)(C)C)s1 | -3.38% |
| CCOCCC(=O)N(CCC#N)c1ccc(C)c(C)c1 | -0.0952% |
| Cc1cc(C(N)=O)ccc1NC(=O)N1CCN(c2cccs2)CC1 | -2.73% |
| Cc1nnc(-c2cccc(C#N)c2)n1C1CCN(C(C)C)C1=O (stereo not given) | 7.44% |
| CCC(C)c1csc(NC(=O)c2sc(-c3nnc[nH]3)nc2C)n1 (stereo not given) | 12.2% |
| O=C(NCCn1ccnc1-c1cc2n(n1)CCCNC2)c1ccncc1 | 0.773% |
